HepG2 viability – HepG2 cytotoxicity, counter-screen for TGF-b inhibitors; Potency, µM (highest dose often 46.1 µM), inactives show at the highest dose activity change, negative = cytotoxicity, hits mostly cytotoxic; AID 588856; 0.76% of 410,000 active; HepG2 CAGA-GFP viability, ATP luminescence, 18 h; note: potency is the fitted concentration of half-maximal effect
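CellTiter-Glo luminescence gave cytotoxicity after 18 hours at 37 degrees C. The cells were HepG2 CAGA-GFP in 1% FBS DMEM, stimulated with 500 pg/mL TGF-beta after compound addition. %Activity was normalised to no-cell wells (complete cell-killing) and DMSO (no toxicity), and curves were fitted and classified.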
ATXN2 expr inh – inhibitors of ATXN2 expression | HEK-293 ATXN2-luciferase reporter, luminescence, 24 h | Potency, µM (highest dose often 57 µM), for the others: at the top dose activity change, negative = inhibition, hits mostly inhibitors | 0.72% of 360,000 active | AID 1745845; note: potency is the fitted concentration of half-maximal effect; % is set by controls: 0 for no effect and ±100 for the full control effect; nearly all actives have a fitted effect of over 55% in size
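ATXN2-luciferase reporter cells (luciferase flanked by upstream and downstream ATXN2 gene portions) were treated 24 h at 37 °C with compounds at up to 57 uM. SteadyGlo luminescence gave expression; GF-AFC fluorescence gave viability.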
IL-1B inflam inh – inflammasome signaling inhibition, IL-1 beta readout; THP-1 LPS/ATP IL-1B secretion, AlphaLISA, 16 h; stronger effect = lower value; activity change, % at 57.5 µM; 4.7% of 360,000 active; in the data active = activity change below about -50%; inconclusive = mostly about -30% to -49%; note: % is set by controls: 0 for no effect and ±100 for the full control effect
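THP-1 cells pretreated 1 hr with compounds (up to 57.5 uM final), then stimulated with LPS (250 ng/mL final) plus ATP (1.25 mM final); secreted IL-1B measured by AlphaLISA after 16 hr, decreased signal indicating inhibition.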
ATXN viability – cell viability loss in ATXN counter-screen; S2 cells (HEK-293 line with an ATXN2-luciferase reporter) viability, CellTiter-Fluor protease fluorescence, 24 h; Potency, µM (doses to about 56.7 µM), actives largely listed as cytotoxic; 0.49% of 400,000 active; AID 651635; note: potency is the fitted concentration of half-maximal effect; nearly all actives have a fitted effect of over 40% in size
TGFb SMAD3 inh – blocks TGF-b signaling; HepG2 CAGA-GFP TGF-b/SMAD3 reporter, GFP fluorescence, 18 h; TGF-beta stimulated, 500 pg/mL final; Potency, µM (titrated, usually from 46.1 µM), without a hit: at the highest dose activity, negative = inhibition, most hits filed as inhibitors; 1.2% of 410,000 active; note: potency is the fitted concentration of half-maximal effect; % is set by controls: 0 for no effect and ±100 for the full control effect; nearly all actives have a fitted effect of over 65% in size
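Smad-responsive CAGA-GFP expression was quantified in HEPG2 cells exposed to compounds and 500 pg/mL final TGF-beta for 18 h at 37 degrees C; unstimulated wells defined full inhibition.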
An asterisk follows results filed as active; [ ] = another dose, or the depositor's remark. Most compounds without a hit are left out; they make up all but 5.7% or so of the library. Unless noted, calls come from the whole dose curve; as a rule, active = well fitted curve in the direction sought with a large enough effect; inconclusive = small, poorly fitted or top-dose-only effect, or another doubt; inactive = no such curve, though single readings can be large; an effect the other way counts as inactive or inconclusive.

Results for COc1ccc(NC(=O)c2ccc(NC(=O)c3cccs3)cc2)cc1 ?
HepG2 viability: -17%; ATXN2 expr inh: inconclusive; IL-1B inflam inh: -8; ATXN viability: inconclusive; TGFb SMAD3 inh: -2%

Results for CN(C)S(=O)(=O)c1ccc(NC(=O)CN2CCC(Cc3ccccc3)CC2)cc1 ?
HepG2 viability: -29%; IL-1B inflam inh: 21; ATXN viability: inconclusive; TGFb SMAD3 inh: -2%

Results for Cc1ccc(NC(=O)COC(=O)c2ccccc2OCC(=O)Nc2ccc(Br)cc2)c(C)c1 ?
HepG2 viability: 0%; TGFb SMAD3 inh: 7%

How did O=C(/C=C/c1ccccc1)NC(=S)NNC(=O)c1cccnc1 do in these assays?
HepG2 viability: -8%; ATXN2 expr inh: -7%; IL-1B inflam inh: -3; ATXN viability: inactive; TGFb SMAD3 inh: 14%

Results for CN(C)C=Nc1c(C(=O)c2ccccc2)sc2nccc(N(C)C)c12 ?
HepG2 viability: 4%; ATXN2 expr inh: 16%; IL-1B inflam inh: -54*; ATXN viability: inactive; TGFb SMAD3 inh: 16%

Results for Cc1ccc(C)c(NC2=C(Cl)C(=O)OC2OC(=O)c2ccco2)c1 (centres undefined) ?
HepG2 viability: -42%; ATXN2 expr inh: -22%; IL-1B inflam inh: -90*; ATXN viability: inconclusive; TGFb SMAD3 inh: -16%

How did CC(Sc1ncc(S(=O)(=O)c2ccc(C(C)C)cc2)c(N)n1)C(=O)Nc1ccccc1 (centres undefined) do in these assays?
HepG2 viability: -33%; ATXN2 expr inh: inconclusive; ATXN viability: inactive; TGFb SMAD3 inh: inconclusive

Results for CC1CCCCN1C(=O)CSc1nc(C2CC2)nc2c1cnn2-c1ccccc1 (centres undefined) ?
HepG2 viability: 7%; ATXN2 expr inh: 0%; IL-1B inflam inh: -91*; ATXN viability: inactive; TGFb SMAD3 inh: 2%

Results for O=C1C2C(c3ccccc3)CC=CC2C(c2ccc3ccccc3c2)N1Cc1ccccc1 (centres undefined) ?
HepG2 viability: -38%; TGFb SMAD3 inh: -29%

What do the screens show for `O=C(Nc1cccc(-c2cccc(Cl)c2)c1)C1CCN(Cc2ccccn2)CC1`?
HepG2 viability: -21%; ATXN2 expr inh: inconclusive; IL-1B inflam inh: -74*; ATXN viability: inactive; TGFb SMAD3 inh: inconclusive

How did CCOC(=O)C1CCCN(C(=O)c2cnn(-c3ncc4c(n3)-c3ccccc3CC4)c2C)C1 (centres undefined) do in these assays?
ATXN viability: inactive

Results for Cc1ccsc1/C=N/Nc1nc(=O)[nH]nc1C ?
HepG2 viability: 11µM*; ATXN2 expr inh: inconclusive; IL-1B inflam inh: 8; ATXN viability: inactive; TGFb SMAD3 inh: inconclusive

Results for Oc1ccc(/C=N/Nc2cc(N3CCCC3)nc(N3CCCC3)n2)cc1 ?
HepG2 viability: -29%; ATXN2 expr inh: -30%; IL-1B inflam inh: -101*; ATXN viability: inactive; TGFb SMAD3 inh: -4%

How did O=C(NCC(c1ccco1)S(=O)(=O)c1cccs1)c1ccccc1 (centres undefined) do in these assays?
HepG2 viability: -4%; TGFb SMAD3 inh: 12%

How did CCOc1ccc(CNC(=O)C2CCN(c3nnc(-n4c(C)ccc4C)s3)CC2)cc1 do in these assays?
HepG2 viability: -32%

How did Oc1ccc(-c2n[nH]c(=S)n2-c2ccc3c(c2)OCCO3)c(O)c1 do in these assays?
HepG2 viability: -48%; ATXN2 expr inh: inconclusive; IL-1B inflam inh: -94*; ATXN viability: inactive; TGFb SMAD3 inh: 14µM*

Results for N#CC(=C(N)Sc1ccc(N)cc1)c1ccccc1C(F)(F)F ?
ATXN2 expr inh: 7%

What do the screens show for `O=C(Nc1ccc(F)c(Cl)c1)Nc1csc2ccccc12`?
HepG2 viability: 13µM*; ATXN2 expr inh: -35%; IL-1B inflam inh: -70*; ATXN viability: inactive; TGFb SMAD3 inh: inconclusive

Results for COc1cc2c(cc1OC)-c1cc(Nc3ccc(N(C)C)cc3)nc(=O)n1CC2 ?
HepG2 viability: 1%; ATXN2 expr inh: 12%; IL-1B inflam inh: -58*; ATXN viability: inactive; TGFb SMAD3 inh: 26%

What do the screens show for `Cn1c(SCc2ccccc2)nc(C(F)(F)F)cc1=O`?
HepG2 viability: -2%; ATXN2 expr inh: 7%; IL-1B inflam inh: -18; ATXN viability: inactive; TGFb SMAD3 inh: -3%

What do the screens show for `O=C(Nc1cccc(C(F)(F)F)c1)c1cnn(-c2cccc(F)c2)c1C1CCNCC1`?
HepG2 viability: -7%; TGFb SMAD3 inh: -7%

Results for COc1ccc(CCNC(=O)/C=C/c2ccc3ccccc3n2)cc1OC ?
HepG2 viability: -19%; ATXN2 expr inh: -3%; IL-1B inflam inh: -103*; ATXN viability: inconclusive; TGFb SMAD3 inh: inconclusive

What do the screens show for `COc1ccc(N(C(=O)Cn2cnc3ccccc32)C(C(=O)NC2CCCCC2)c2ccccc2)cc1` (centres undefined)?
HepG2 viability: -6%; ATXN2 expr inh: 0%; IL-1B inflam inh: -75*; ATXN viability: inactive; TGFb SMAD3 inh: inconclusive

Results for Cc1c(OCC(=O)C(C)(C)C)ccc2c(-c3ccccc3)cc(=O)oc12 ?
HepG2 viability: -41%; ATXN2 expr inh: 10%; IL-1B inflam inh: -64*; ATXN viability: inactive; TGFb SMAD3 inh: inconclusive

What do the screens show for `CCCC(=O)N/C(N)=N/c1nc(C)c2ccccc2n1`?
HepG2 viability: 10%; ATXN2 expr inh: 6%; IL-1B inflam inh: -85*; ATXN viability: inconclusive; TGFb SMAD3 inh: 2%

How did CCCCn1c(-c2cccc(Br)c2)nc2cc3[nH]c(=O)c(C(C)C)nc3cc21 do in these assays?
HepG2 viability: -2%; ATXN2 expr inh: 0%; IL-1B inflam inh: -52*; ATXN viability: inconclusive; TGFb SMAD3 inh: inconclusive

What do the screens show for `CCC(C)(C)NC(=O)CSc1nc(Cc2ccccc2)nc2ccccc12`?
HepG2 viability: -1%; ATXN2 expr inh: -19%; IL-1B inflam inh: -64*; ATXN viability: inactive; TGFb SMAD3 inh: -28%

How did OCCN(CCO)c1ccc(/C=C/c2ccnc3ccccc23)cc1 do in these assays?
HepG2 viability: -11%; TGFb SMAD3 inh: 1%

How did Cc1cc(NC(=O)C(Cl)c2ccccc2)no1 (centres undefined) do in these assays?
HepG2 viability: 0%; ATXN2 expr inh: -10%; IL-1B inflam inh: -83*; ATXN viability: inactive; TGFb SMAD3 inh: -11%

What do the screens show for `Cc1ccc(S(=O)(=O)NCC(=O)N/N=C/c2ccccc2O)cc1`?
HepG2 viability: -7%; ATXN2 expr inh: 14µM*; IL-1B inflam inh: 116; ATXN viability: inactive; TGFb SMAD3 inh: 2%

How did O=[N+]([O-])c1cc(C(F)(F)F)ccc1NCCc1c[nH]c2ccccc12 do in these assays?
HepG2 viability: -94%; ATXN2 expr inh: -31%; IL-1B inflam inh: -96*; ATXN viability: inconclusive; TGFb SMAD3 inh: inconclusive

Assay outcomes: PubChem, National Center for Advancing Translational Sciences (NCATS)
